Data on 7 molecules can be found in PubChem BioAssay (NCI).

The panel holds about 83,000 compounds, 20% with a hit somewhere; the sample as a whole holds those more often.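 For each line, cells grew in 96-well plates with the test compound present at a single concentration for 48 hours.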 Unmarked numbers belong to inactive results. Active and inactive are the calls of the source. Rule for the calls: active = growth percent below 10; inactive = the rest.

Test systems include NCI-H23 lung; NCI-H226 lung; NCI-H322M lung; HOP-62 NSCLC; NCI-H460 lung; HOP-92 NSCLC; NCI-H522 lung; A549/ATCC NSCLC; 786-0 renal; COLO 205 colon; DU-145 prostate; K-562 leukemia; MALME-3M melanoma; MDA-MB-231 breast; RXF 393 renal; SF-268 CNS; SF-295 CNS; SF-539 CNS; UACC-257 melanoma; M14 melanoma.
What all share (assay): NCI-60 one-dose screen, 48 h (100 = growth as untreated, 0 = no growth, -100 = all killed)
Details in all cases: 10 µM unless noted

`COC(=O)c1c2c(c(C)[n+]([O-])c1C)C(=O)C(NCc1cccc(OC)c1)=CC2=O`: the growth is 25.4% with NCI-H23 lung; 83.2% in the assay with NCI-H226 lung; 22.6% in the assay with NCI-H322M lung; 53.2% in the assay on HOP-62 NSCLC; 14.6% with NCI-H460 lung; 54.5% in the assay with HOP-92 NSCLC. For the same molecule, the growth in the assay on NCI-H522 lung was 10.8%; in the assay with A549/ATCC NSCLC it was 12.9%; in the assay on 786-0 renal it was 54.3%; with COLO 205 colon it was -63.4% (active); in the assay on DU-145 prostate, 54.8%; with K-562 leukemia it was 13.7%. Moreover, the growth in the assay on MALME-3M melanoma is -89.9% (active); in the assay with MDA-MB-231 breast, 5.97% (active); in the assay with RXF 393 renal, 38.7%; in the assay with SF-268 CNS, 36.8%; with SF-295 CNS, 69.9%; in the assay with SF-539 CNS, 11.4%. For the same molecule, the growth with UACC-257 melanoma was -25.5% (active); in the assay with M14 melanoma, 12.9%.
With `O=S(=O)(NCCCNc1nccc(-c2c(-c3ccc(F)c(O)c3)nc3occn23)n1)c1ccc(Cl)cc1`, the growth with NCI-H23 lung was 70.7%; in the assay on NCI-H226 lung, 103%; in the assay with NCI-H322M lung it was 85.3%; in the assay with HOP-62 NSCLC, 88.3%; in the assay on NCI-H460 lung, 62.3%; in the assay on HOP-92 NSCLC, 68.8%. The growth is 63.1% in the assay on NCI-H522 lung; 72.4% in the assay with A549/ATCC NSCLC; 106% in the assay on 786-0 renal; 42.9% in the assay with COLO 205 colon; 73.5% in the assay on DU-145 prostate; 45.8% in the assay with K-562 leukemia. Moreover, the growth is 5.66% (active) in the assay with MALME-3M melanoma; 40.4% in the assay on MDA-MB-231 breast; 30.8% in the assay on RXF 393 renal; 66.5% in the assay on SF-268 CNS; 103% in the assay on SF-295 CNS; 87.5% in the assay with SF-539 CNS. In addition, the growth in the assay on UACC-257 melanoma was 33.8%; in the assay with M14 melanoma it was 19.6%.
As for `CC(C)Cn1cnc2c(=O)[nH]c(N)nc21`, the growth in the assay on NCI-H23 lung was 99.3%; with NCI-H226 lung, 89.8%; with NCI-H322M lung it was 99.9%; with HOP-62 NSCLC, 80.8%; in the assay on NCI-H460 lung, 110%; in the assay with HOP-92 NSCLC it was 90.8%. Further, the growth in the assay with NCI-H522 lung was 70.8%; with A549/ATCC NSCLC it was 85.4%; in the assay with 786-0 renal, 98.9%; with COLO 205 colon it was 97.1%; in the assay with DU-145 prostate, 109%; with K-562 leukemia, 99.9%. The growth in the assay on MALME-3M melanoma is 98.3%; with MDA-MB-231 breast, 114%; in the assay with RXF 393 renal, 94.4%; in the assay on SF-268 CNS it was 106%; with SF-295 CNS, 99.2%; with SF-539 CNS, 104%. The growth in the assay with UACC-257 melanoma is 84.1%; with M14 melanoma, 105%.
Turning to `N#CC1=C(N)Oc2c(ccc3ccccc23)C1c1ccccc1` (configuration not stated), the growth in the assay with NCI-H23 lung is 25.7%; in the assay with NCI-H226 lung, 61.6%; in the assay with NCI-H322M lung, 55.6%; with HOP-62 NSCLC, 12.8%; in the assay with NCI-H460 lung, 6.31% (active); with HOP-92 NSCLC it was 38.2%. Further, the growth in the assay with NCI-H522 lung is -15.8% (active); in the assay on A549/ATCC NSCLC, 10.8%; with 786-0 renal, 13.5%; in the assay on COLO 205 colon it was -49.8% (active); with DU-145 prostate it was 13.4%; with K-562 leukemia, 9.05% (active). Also, the growth is 46.5% in the assay with MALME-3M melanoma; 28.3% in the assay with MDA-MB-231 breast; 68.5% in the assay on RXF 393 renal; 19.2% with SF-268 CNS; 8.94% (active) in the assay with SF-295 CNS; -3.42% (active) with SF-539 CNS. The growth in the assay on UACC-257 melanoma was 37.5%; in the assay with M14 melanoma, 3.13% (active).
Regarding `O=C(O)CCCN1C(=O)/C(=C/c2cn(-c3ccccc3)nc2-c2ccc([N+](=O)[O-])cc2)SC1=S`, the growth is 74.6% in the assay with NCI-H23 lung; 64.8% with NCI-H226 lung; 44.1% in the assay with NCI-H322M lung; 49.6% in the assay with HOP-62 NSCLC; 25.7% with NCI-H460 lung; 111% with HOP-92 NSCLC. For the same molecule, the growth in the assay with NCI-H522 lung was 83.7%; in the assay with A549/ATCC NSCLC it was 40.5%; in the assay on 786-0 renal, 64.5%; with DU-145 prostate it was 58.5%; in the assay with K-562 leukemia, 56.5%; with MALME-3M melanoma, 52.1%. Also, the growth is 85.5% in the assay on MDA-MB-231 breast; 86.7% in the assay on RXF 393 renal; 52.8% in the assay with SF-268 CNS; 34.8% in the assay with SF-295 CNS; 55.5% in the assay with SF-539 CNS; 84.6% with UACC-257 melanoma. Moreover, the growth in the assay with M14 melanoma was -8.74% (active).
With `COc1ccc(OC)c(/C=N/Nc2ncnc3c2c(C)nn3C)c1`, the growth was 106% in the assay with NCI-H23 lung; 92.6% in the assay on NCI-H226 lung; 114% in the assay with NCI-H322M lung; 92% in the assay on HOP-62 NSCLC; 106% in the assay with NCI-H460 lung; 96.2% with HOP-92 NSCLC. Besides, the growth in the assay with NCI-H522 lung was 93.8%; in the assay on A549/ATCC NSCLC it was 104%; in the assay on 786-0 renal it was 102%; in the assay on DU-145 prostate, 108%; in the assay with K-562 leukemia, 93.2%; in the assay on MALME-3M melanoma it was 119%. The growth with MDA-MB-231 breast was 81%; with RXF 393 renal it was 96.9%; with SF-268 CNS it was 87.1%; in the assay on SF-295 CNS, 99.7%; in the assay with SF-539 CNS, 105%; with UACC-257 melanoma, 112%. Moreover, the growth in the assay on M14 melanoma is 101%.
As to `COc1cc(/C=C/C(=O)c2ccc(F)cc2)ccc1OCCCCOc1ccc(/C=C/C(=O)c2c(C)nc3ccccc3c2C)cc1OC`, the growth was 74.9% in the assay on NCI-H23 lung; 69.4% with NCI-H226 lung; 103% in the assay on NCI-H322M lung; 90.2% in the assay with HOP-62 NSCLC; 104% in the assay on NCI-H460 lung; 84.5% with HOP-92 NSCLC. Further, the growth is 59.1% with NCI-H522 lung; 76.9% in the assay with A549/ATCC NSCLC; 86.7% in the assay on 786-0 renal; 157% with DU-145 prostate; 62.2% in the assay on K-562 leukemia; 105% in the assay with MALME-3M melanoma. In addition, the growth with MDA-MB-231 breast is 91.5%; with RXF 393 renal it was -10.5% (active); in the assay with SF-268 CNS, 127%; in the assay on SF-295 CNS, 98.8%; in the assay on SF-539 CNS, 138%; in the assay on UACC-257 melanoma, 70.3%. In addition, the growth with M14 melanoma was 103%.
